Consider 14 compounds from PubChem BioAssay (NCI).

This is part of a sample that, as a whole, favours compounds with a hit. Of some 83,000 tested, about 20% had one in any assay.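 How to read the values: 0–100, growth inhibition (40 = 60% inhibited); 0, no net growth; -100 to 0, cell death (-40 = 40% of starting cells died; -100 = all dead).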 A number with no mark means an inactive call. Activity calls are given as the source filed them. The calls were made as follows: active = growth percent below 10; inactive = the rest.

Some test systems named below: HCT-15 colon; HT29 colon; SNB-75 CNS; SNB-19 CNS; U251 CNS; PC-3 prostate; SK-MEL-5 melanoma; UACC-62 melanoma; LOX IMVI melanoma; SK-MEL-28 melanoma.
Assay in all cases: NCI-60 one-dose screen, 48 h (100 = growth as untreated, 0 = no growth, -100 = all killed)
Common to all, as to conditions: 10 µM unless noted

Turning to `O=C1CCC(C(=O)N/N=C/c2ccc([N+](=O)[O-])cc2)N1` (stereo not given), the growth with HCT-15 colon was 98.9%; with HT29 colon, 104%; in the experiment with SNB-75 CNS, 75.4%; with SNB-19 CNS, 99.9%; with U251 CNS it was 102%; with PC-3 prostate, 95.3%. In addition, the growth is 104% with SK-MEL-5 melanoma, 100% in the experiment with UACC-62 melanoma, 91.9% in the experiment with LOX IMVI melanoma and 111% in the experiment with SK-MEL-28 melanoma.

Regarding `CN1C(=O)N(C)C2C1NN=c1s/c(=C\c3ccccc3F)c(=O)n12` (stereo not given), the growth in the experiment with HCT-15 colon is 13.3%; in the experiment with HT29 colon, 2.25% (active); in the experiment on SNB-75 CNS it was -4.89% (active); in the experiment on SNB-19 CNS, 24.1%; with U251 CNS it was 14.5%; in the experiment with PC-3 prostate, 27.4%. Moreover, the growth with SK-MEL-5 melanoma is 16.7%; with UACC-62 melanoma, 21%; in the experiment on LOX IMVI melanoma it was 20.6%; with SK-MEL-28 melanoma, 47.1%.

For the compound `COc1ccccc1NC(=O)n1c(=O)cc(C)c2ccc(O)cc21`, the growth was 104% in the experiment with HCT-15 colon; 106% with HT29 colon; 101% in the experiment with SNB-75 CNS; 106% in the experiment with SNB-19 CNS; 106% with U251 CNS; 99.9% in the experiment with PC-3 prostate. The growth in the experiment with SK-MEL-5 melanoma is 98.3%; with UACC-62 melanoma, 100%; in the experiment with LOX IMVI melanoma it was 105%; in the experiment on SK-MEL-28 melanoma, 113%.

Regarding `C=C(c1ccc(C(=O)O)c(F)c1)c1cc2c(cc1C)C(C)(C)C=CC2(C)C`, the growth with HCT-15 colon is 79.3%; in the experiment with HT29 colon it was 80.7%; in the experiment with SNB-75 CNS, 89.9%; in the experiment on SNB-19 CNS it was 67.9%; in the experiment on U251 CNS it was 65.7%; in the experiment with PC-3 prostate it was 70.3%. Further, the growth with SK-MEL-5 melanoma was 69.7%; in the experiment with UACC-62 melanoma it was 81.1%; in the experiment with LOX IMVI melanoma, 81.4%; in the experiment on SK-MEL-28 melanoma it was 98.4%.

Consider `CCOC(=O)c1c(C)nc2c(c1N)C(=O)C(=O)N2CCc1ccc(OC)c(OC)c1`, for which the growth with HCT-15 colon is 33.3%; in the experiment with HT29 colon it was 39.6%; in the experiment on SNB-75 CNS, 67%; with SNB-19 CNS, 84.8%; in the experiment with U251 CNS it was 57.7%; in the experiment on PC-3 prostate it was 58.9%. The growth with SK-MEL-5 melanoma was 44.9%; in the experiment on UACC-62 melanoma, 64.8%; in the experiment with LOX IMVI melanoma, 76.9%; with SK-MEL-28 melanoma, 80.9%.

Turning to `CN1CCN(Cc2ccc(NC(=O)c3cncc(C#Cc4c(N)ncc5cc(F)ccc45)c3)cc2C(F)(F)F)CC1`, the growth with HCT-15 colon was -91.7% (active); in the experiment with HT29 colon, -74.8% (active); in the experiment with SNB-75 CNS, 45.1%; in the experiment on SNB-19 CNS, -94.9% (active); in the experiment with U251 CNS, -97.5% (active); in the experiment with PC-3 prostate, 37.9%. Moreover, the growth was -52.7% (active) in the experiment on SK-MEL-5 melanoma, 29.4% in the experiment on UACC-62 melanoma, -81.4% (active) in the experiment on LOX IMVI melanoma and -41.9% (active) with SK-MEL-28 melanoma.

For the compound `COc1ccc(C(c2cc(OC)c(OC)c(OC)c2)n2cncn2)cc1O` (stereo not given), the growth was 14% with HCT-15 colon; 5.3% (active) in the experiment on HT29 colon; 48.6% in the experiment with SNB-75 CNS; 33.3% with SNB-19 CNS; 15.3% in the experiment with U251 CNS; 21.2% in the experiment with PC-3 prostate. The growth was 14.6% in the experiment with SK-MEL-5 melanoma, 32% in the experiment with UACC-62 melanoma, 43.5% in the experiment on LOX IMVI melanoma and 57% in the experiment on SK-MEL-28 melanoma.

Regarding `COC(=O)c1nc(-c2ccccc2)oc1S(=O)(=O)NCC(c1ccc(Cl)cc1)N1CCCCC1` (stereo not given), the growth with HCT-15 colon is 49.1%; in the experiment on HT29 colon, 45.8%; in the experiment on SNB-75 CNS, 79%; in the experiment on SNB-19 CNS, 81.1%; with U251 CNS, 59.6%; in the experiment on PC-3 prostate, 58.3%. Moreover, the growth in the experiment with SK-MEL-5 melanoma was 86%; in the experiment with UACC-62 melanoma, 85.5%; with LOX IMVI melanoma, 43.9%; in the experiment with SK-MEL-28 melanoma it was 99.7%.

In the case of `CCn1c2ccccc2c2cc(C(O)c3cccc4ncccc34)ccc21` (stereo not given), the growth was 11.6% in the experiment on HCT-15 colon; 8.32% (active) in the experiment on HT29 colon; 31.1% in the experiment with SNB-75 CNS; 36.4% in the experiment with SNB-19 CNS; 19.2% in the experiment on U251 CNS; 13.4% with PC-3 prostate. The growth with SK-MEL-5 melanoma is -4.22% (active); in the experiment on UACC-62 melanoma, 16%; with LOX IMVI melanoma, -8.41% (active); in the experiment on SK-MEL-28 melanoma, 61.5%.

As to `Clc1ccc2c(NCCCn3cnc4c(N5CCCC5)nc(Cl)nc43)ccnc2c1`, the growth was 95.5% with HCT-15 colon; 100% with HT29 colon; 86.3% with SNB-75 CNS; 103% with SNB-19 CNS; 99.8% in the experiment on U251 CNS; 91.9% in the experiment with PC-3 prostate. In addition, the growth in the experiment with SK-MEL-5 melanoma was 99.7%; in the experiment on UACC-62 melanoma it was 101%; with LOX IMVI melanoma, 90.2%; with SK-MEL-28 melanoma it was 107%.

For `CCOC(=O)c1ccc2c(c1)c1c(C)c3cnccc3c(C)c1n2C`, the growth is -64.9% (active) with HCT-15 colon; -44.6% (active) with HT29 colon; -45% (active) in the experiment on SNB-75 CNS; -15% (active) with SNB-19 CNS; -45.1% (active) in the experiment with U251 CNS; -21.7% (active) in the experiment on PC-3 prostate. Further, the growth in the experiment on SK-MEL-5 melanoma is -99% (active); in the experiment on UACC-62 melanoma, -77.3% (active); in the experiment with LOX IMVI melanoma, -62.2% (active); in the experiment on SK-MEL-28 melanoma it was -97.7% (active).

With `COC(=O)CNC(=O)c1ccc(NC(=O)c2[nH]c(C)c(Cl)c2Cl)c(O[C@H]2CCNC2)c1`, the growth with HCT-15 colon is 107%; with HT29 colon it was 108%; with SNB-75 CNS, 94.8%; with SNB-19 CNS, 102%; with U251 CNS it was 101%; in the experiment with PC-3 prostate, 96.8%. For the same compound, the growth is 101% in the experiment with SK-MEL-5 melanoma, 98.7% with UACC-62 melanoma, 94.4% with LOX IMVI melanoma and 115% in the experiment on SK-MEL-28 melanoma.

In the case of `COc1cccc(CNc2nnc(C)c(C)n2)c1O`, the growth is 98.9% in the experiment with HCT-15 colon; 105% with HT29 colon; 100% with SNB-75 CNS; 93.4% in the experiment on SNB-19 CNS; 99.1% in the experiment with U251 CNS; 87.2% in the experiment with PC-3 prostate. Besides, the growth with SK-MEL-5 melanoma was 91.6%; in the experiment with UACC-62 melanoma, 97.1%; in the experiment with LOX IMVI melanoma it was 98.8%; in the experiment on SK-MEL-28 melanoma, 109%.

As to `O=C(O)c1cc2ccccc2s1`, the growth in the experiment with HCT-15 colon is 106%; in the experiment with HT29 colon, 110%; in the experiment on SNB-75 CNS, 97.9%; in the experiment on SNB-19 CNS, 111%; in the experiment with U251 CNS, 95.9%; in the experiment with PC-3 prostate, 96.4%. For the same compound, the growth was 104% in the experiment on SK-MEL-5 melanoma, 107% in the experiment with UACC-62 melanoma, 99.6% with LOX IMVI melanoma and 117% in the experiment on SK-MEL-28 melanoma.
